NRP1-CendR mod: modulators of CendR peptide binding to human neuropilin-1; O14786; FAM-RPARPAR peptide binding to NRP-1, fluorescence polarization; inhibition, % at 25 µM; 0.85% of 360,000 active; AID 602438;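 active = inhibition or corrected inhibition above about 18%, plus a signal ratio from 0.5 to 1.5, limit read from the data, passing the limit was not always enough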
Target sequence (O14786 whole entry, looked up): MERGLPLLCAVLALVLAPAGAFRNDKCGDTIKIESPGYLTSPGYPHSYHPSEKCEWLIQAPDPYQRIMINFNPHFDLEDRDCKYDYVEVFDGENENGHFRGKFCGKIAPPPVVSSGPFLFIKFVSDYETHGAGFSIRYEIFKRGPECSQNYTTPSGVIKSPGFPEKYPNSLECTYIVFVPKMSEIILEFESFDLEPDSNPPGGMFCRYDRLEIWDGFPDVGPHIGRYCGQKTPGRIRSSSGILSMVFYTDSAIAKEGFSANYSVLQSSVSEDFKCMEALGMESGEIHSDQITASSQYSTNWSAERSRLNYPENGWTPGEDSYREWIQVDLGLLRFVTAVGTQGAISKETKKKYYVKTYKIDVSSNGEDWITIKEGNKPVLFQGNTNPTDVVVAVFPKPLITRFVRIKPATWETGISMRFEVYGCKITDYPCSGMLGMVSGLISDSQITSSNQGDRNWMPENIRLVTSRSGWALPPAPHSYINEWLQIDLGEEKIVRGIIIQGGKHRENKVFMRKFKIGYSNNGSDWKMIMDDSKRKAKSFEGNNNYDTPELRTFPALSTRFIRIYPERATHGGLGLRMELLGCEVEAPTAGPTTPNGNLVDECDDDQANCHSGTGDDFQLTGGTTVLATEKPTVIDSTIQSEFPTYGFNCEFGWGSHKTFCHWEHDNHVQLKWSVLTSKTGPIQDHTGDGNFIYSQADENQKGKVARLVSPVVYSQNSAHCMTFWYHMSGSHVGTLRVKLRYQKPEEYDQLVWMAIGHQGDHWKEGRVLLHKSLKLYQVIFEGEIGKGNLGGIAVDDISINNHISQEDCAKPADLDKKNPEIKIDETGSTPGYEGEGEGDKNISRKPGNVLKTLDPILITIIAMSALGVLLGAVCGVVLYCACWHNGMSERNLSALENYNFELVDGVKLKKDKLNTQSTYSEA
CRFBP-R2 block: antagonists of CRF-binding protein/CRF-R2 receptor complex | HEK293 CRF-R2/CRF-BP, CRF-induced calcium fluorescence | inhibition, % at 11.8 µM | 0.59% of 350,000 active | AID 588475;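 active = inhibition of the ligand-induced calcium signal above about 50% at the single tested concentration, limit read from the data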
FAS TE block: inhibitors of human fatty acid synthase thioesterase domain. P49327. recombinant FAS-TE, OMFH fluorogenic substrate, fluorescence endpoint. inhibition, % at 15 µM. 0.67% of 360,000 active. AID 602261;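 active = compounds whose normalised, plate-corrected inhibition of enzyme fluorescence in the single-dose primary screen is 50% or more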
Myeloid diff MLP: promotes myeloid progenitor differentiation; 1% of 360,000 active; ER-HoxA9 myeloid progenitors, lysozyme-GFP differentiation, flow cytometry; calls only at 10 µM; AID 624256;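 active = normalized GFP-positive differentiation at or above the plate's own cutoff, the solvent-only control mean plus 3 SD; inconclusive = no clear call, values can overlap the other calls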;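 note: cells exposed to compound for four days before flow analysis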
NadD inh: blocks S. aureus nicotinate mononucleotide adenylyltransferase; 0.78% of 360,000 active; inhibition, % at 20 µM; purified NadD enzyme, colorimetric absorbance read-out; in the data active = inhibition above about 26%
Hits are given with their value; 0 = inactive; ? = inconclusive; - = no result given; + = active, no number. Most compounds without a hit are left out; they make up all but 3.6% or so of the library.

SMILES	NRP1-CendR mod	CRFBP-R2 block	FAS TE block	Myeloid diff MLP	NadD inh
O=C(NNC1=C(C(=O)C(F)(F)F)CCC1)c1ccccc1O	0	0	0	0	0
O=c1cc(-c2ccc(O)c(O)c2)oc2cc(O)c([C@@H]3O[C@H](CO)[C@@H](O)[C@H](O)[C@H]3O)c(O)c12	0	0	0	0	0
C=CCn1c(C(C)n2c(-c3cnccn3)nc3ccccc32)nc2ccccc21 (stereo not drawn)	0	-	-	0	-
COc1ccc(S(=O)(=O)Nc2nc3ccccc3nc2NCC2CCCO2)cc1 (stereo not drawn)	0	113.1	0	0	0
COc1ccc(Cl)cc1Nc1nc(NCCO)nc(N2CCCCC2)n1	0	51.1	0	0	0
CCCCNC(=O)C1(C)CCN1C(=O)c1ccc(OC)c(C(F)(F)F)c1 (stereo not drawn)	0	-	0	0	0
COC(=O)C1=CNC=C(C(=O)OC)C1c1ccc(Cl)cc1	0	0	0	+	0
O=C(Nc1ccc2c(c1)OCCO2)C1C(c2ccccc2)=Nc2ccccc2N1C(=O)c1cccnc1 (stereo not drawn)	0	-	-	0	-
CCCCC[C@@H](C)N1C[C@H](COCc2ccccc2)Oc2cc(N3CC[C@H](O)C3)ccc2S1(=O)=O	20	-	0	0	0
CCn1c(/C=C/c2c[nH]c3ccccc23)nc2ccccc2c1=O	0	0	0	0	0
COC(=O)[C@@]12C[C@@H](CC(=O)N3CCN(C(=O)C4CC4)CC3)C(=O)N(CCc3ccc(OC)c(OC)c3)C1=CCC(C)(C)C2	0	-	-	0	-
O=C(N/N=C/c1cc([N+](=O)[O-])ccc1O)c1ccc(COc2ccc3c(c2)CCC3)o1	0	0	0	?	52.0
CCc1cc(=O)oc2cc(OCC(=O)NCCN3CCOCC3)c(Cl)cc12	0	0	0	?	0
Cc1nc(-c2cc(C#N)c(=O)[nH]c2C)cs1	0	0	0	0	0
Cc1n[nH]c(=S)n(/N=C/c2cccs2)c1=O	0	115	0	0	0
CCCCn1c(SCC(=O)Nc2cc(C)on2)nnc1-c1cccnc1	21.8	0	0	0	0
CC1(C)C(/C=C/C=C/C=C/C=C2\N(CCCCS(=O)(=O)O)c3ccc4ccccc4c3C2(C)C)=[N+](CCCCS(=O)(=O)[O-])c2ccc3ccccc3c21	0	69	0	0	67
CC1CCCCC1NC(=O)c1cc(Cl)nc2ccccc12 (stereo not drawn)	0	0	0	0	0
COc1ccc(CN2C(=O)C(CC(=O)NC(c3ccccc3)c3ccccc3)CC(C(=O)N(C(C)C)C(C)C)=C2C)cc1 (stereo not drawn)	0	0	0	0	0
CSCCC(NC(=O)c1ccccc1Br)C(=O)NCC1CCCCC1 (stereo not drawn)	0	0	0	+	0
Fc1ccc(-c2cn(-c3ccccc3)c3[n+]2CCS3)cc1	0	0	0	+	0
O=S1(=O)CCOC[C@H](Cc2ccccc2)N1Cc1cccc(Cl)c1	0	0	0	0	0
CCNc1nc(SCCOc2ccc(Br)cc2)nc(N(C)C)n1	0	0	0	0	0
CCCCN(C(C)=O)c1c(CC)nc2ccc(C(=O)NCc3cccs3)cn12	0	-	0	0	0
COC(=O)c1c(C(=O)OC)c(-c2ccccc2)n2c1CCC2	38.3	0	0	0	0
SMILES	NRP1-CendR mod	CRFBP-R2 block	FAS TE block	Myeloid diff MLP	NadD inh
COc1ccc(N2C(=O)C(=O)/C(=C(/O)c3ccc(C)cc3)C2c2cccnc2)cc1 (stereo not drawn)	0	0	0	+	0
COc1cc(NC(=O)c2ccno2)cc(C(=O)Nc2cccc(C(F)(F)F)c2)c1	0	0	0	0	0
O=C1c2c(O)cccc2C(C2OC(CO)[C@@H](O)[C@H](O)[C@H]2O)c2cc(CO)cc(O)c21 (stereo partly drawn)	37	0	0	0	0
N#CCCN(C(=O)COC(=O)CCc1c[nH]c2ccccc12)c1ccc(F)cc1	0	0	0	0	0
CC(=O)c1cccc(NC(=O)C2CCCN2S(=O)(=O)c2ccccc2C(F)(F)F)c1 (stereo not drawn)	0	0	0	0	0
COc1ccccc1NC(=O)CN1C(=O)CCS(=O)(=O)c2ccccc21	0	84	0	0	0
O=C1OCC/C1=C\NCCCCCCCCN/C=C1\CCOC1=O	0	0	0	0	0
CSc1ccc(S(=O)(=O)NCC(=O)OCC(=O)N(Cc2ccccc2)C(C)C)cc1[N+](=O)[O-]	0	56	0	0	0
COc1ccccc1N1CCN(C(c2ccccc2Cl)c2nnnn2C(C)(C)C)CC1 (stereo not drawn)	0	0	0	0	0
CC(C(=O)NN=C(c1ccccc1)c1ccccc1)N1CCOCC1 (stereo not drawn)	26	0	0	0	0
CCCCCn1c(N2CCN(c3cccc(Cl)c3)CC2)nc2c1c(=O)[nH]c(=O)n2C	28.1	0	0	0	0
N#Cc1sc2nc(C3CC3)cc(-c3ccccc3)c2c1N	0	0	0	0	0
CCn1c(N)c(C(=O)NCc2cccnc2)sc1=S	26	0	0	0	0
COc1ccccc1CC1(C)C(=O)Nc2c(Cl)cccc21 (stereo not drawn)	0	-	0	0	0
CCOC(=O)N1CCN(C(=O)CSc2nc3nc(C)cc(C)n3n2)CC1	0	0	0	0	0
N#C/C(=C\c1c(N2CCCCC2)nc2ccccn2c1=O)S(=O)(=O)c1ccccc1	0	0	0	0	0
COc1ccccc1C(C)NC(=O)c1ccc(S(=O)(=O)NCc2ccco2)cc1 (stereo not drawn)	0	0	0	0	0
C=CCn1c(CCC(O)COCCCCC)n[nH]c1=S (stereo not drawn)	0	0	0	0	0
N#C/C(=C\c1ccc(N2CCCC2)c([N+](=O)[O-])c1)c1nc2ccccc2[nH]1	0	0	0	0	31
O=c1c(-c2ccc(O)cc2)coc2c([C@@H]3O[C@H](CO)[C@@H](O)[C@H](O)[C@H]3O)c(O)ccc12	24	0	0	0	0
COc1ccc(/C=C2\SC(=S)N(CC(=O)OCC(=O)Nc3ccc([N+](=O)[O-])cc3OC)C2=O)cc1	0	0	0	0	0
Cc1ccc(C(=O)NCc2ccc3c(c2)OCO3)cc1C	0	0	0	0	0
Clc1cc2c(cc1/C=N/Nc1nc(N3CCOCC3)nc(N3CCOCC3)n1)OCO2	0	0	0	0	0
CN(C)CCNC(=O)/C(=C/c1ccc(-c2cccc([N+](=O)[O-])c2)o1)NC(=O)c1ccccc1	0	0	0	0	0
O=C(Nc1nc(-c2ccc(S(=O)(=O)N3CCCCCC3)cc2)cs1)c1cccs1	0	0	0	0	0
SMILES	NRP1-CendR mod	CRFBP-R2 block	FAS TE block	Myeloid diff MLP	NadD inh
COc1cc(/C=N/Nc2nncc3ccccc23)cc(OC)c1OC	0	0	0	+	0
O=C(NCC1CC1)C1(S(=O)(=O)c2ccccc2)CC=CC1	21	0	0	0	0
COc1ccc(NC2CCCN(C(=O)c3cccc(N4CCNC4=O)c3)C2)cc1 (stereo not drawn)	0	0	0	0	0
O=C(NCC1CCCO1)c1ccccc1-c1nc(-c2ccc(Cl)cc2)no1 (stereo not drawn)	0	0	0	+	0
CCOC(=O)CCC(NC(=O)CCC(=O)NC(CCC(=O)OCC)C(=O)OCC)C(=O)OCC (stereo not drawn)	0	0	0	0	0
COc1cc2c(cc1OC)CN(c1nc(CN3CCOCC3)nc3sc4c(c13)CCCC4)CC2	0	0	0	+	0
O=C(c1ccco1)N(CCC(c1ccccc1)c1ccco1)Cc1ccc(F)cc1 (stereo not drawn)	0	0	0	+	0
CCN(CC(=O)Nc1c(F)cccc1F)C(=O)c1ccc2c(=O)n3c(nc2c1)CCC3	0	104	0	0	0

Screening results: PubChem BioAssay, several laboratories
